# The whole screen tested about 11,000 compounds, of which about 310 (2.8%) were called active. No stated cut-off is given here; in the data, active means activity change below about -85%; inactive means the rest. For the sample, actives were picked, then their nearest neighbours and some compounds at random.
# Tested on: intestinal alkaline phosphatase [Mus musculus]
# Experiment: activators of mouse IAP, confirmation, biochemical, luminescence, single concentration (AID 434970)
# Settings: purified mouse IAP, CDP-Star luminescence, 30 min, at 10 µM; activation factor: measured here: IAP activation factor, stronger effect = higher value; activity change, negative = activation: stronger effect = lower value
Structure (SMILES),activation factor,"activity change, negative = activation"
C[C@H](CO)N1C[C@H](C)[C@@H](CN(C)S(=O)(=O)c2ccccc2)Oc2ccc(NC(=O)Nc3ccccc3)cc2C1=O,2.62,-162% (active)
Cc1ccc(NC(=O)C2CC(=O)NC(N3CCc4ccccc43)=N2)cc1 (stereo not drawn),0.947,5.35% (inactive)
COC(=O)c1cn(NC(=O)C2CCCO2)c(=O)c2ccccc12 (stereo not drawn),1.03,-3.3% (inactive)
O=C(c1cccs1)N1CCCC(c2ccccc2)C1 (stereo not drawn),0.929,7.1% (inactive)
COCCOC(=O)c1c(C)n(C)c2ccc(OC(=O)C3CC3)cc12,1.07,-7.45% (inactive)
COc1ccc(CN2C3CCCC2CC(NC(=O)Nc2ccccc2)C3)cc1 (stereo not drawn),4.65,-365% (active)
O=C(Nc1cccc(F)c1)C1CC(=O)N(c2ccc(Cl)cc2)C1 (stereo not drawn),1.07,-7.45% (inactive)
O=C(N1CCOCC1)C1(c2ccccc2)CCCCC1,0.901,9.95% (inactive)
CCn1c(NCc2ccccn2)nc2ccccc21,0.877,12.3% (inactive)
C[C@H](CO)N1C[C@H](C)[C@@H](CN(C)S(=O)(=O)c2ccccc2)Oc2ccc(NC(=O)NC3CCCCC3)cc2C1=O,2.79,-179% (active)
O=C(CSc1nnc(C2CC2)n1Cc1ccccc1)NCc1ccccc1,1.05,-5% (inactive)
O=C(N/N=C/c1ccc([N+](=O)[O-])o1)c1ccccc1NS(=O)(=O)c1cccs1,0.375,62.5% (inactive)
O=C(c1ccco1)N1CCN(C(=O)C2CCN(S(=O)(=O)c3cnc[nH]3)CC2)CC1,0.909,9.15% (inactive)
C[C@@H]1CN([C@@H](C)CO)C(=O)Cc2cc(NC(=O)Nc3cccc4ccccc34)ccc2O[C@@H]1CN(C)Cc1ccc(C(F)(F)F)cc1,1.75,-75% (inactive)
S=C(Nc1ccc(Oc2ccccc2)cc1)NC1CCCC1,1.5,-49.8% (inactive)
CC(Sc1nnc(-c2ccco2)o1)C(=O)Nc1ccc(OC(F)F)cc1 (stereo not drawn),0.893,10.7% (inactive)
O=C(Nc1cc(Cl)cc(Cl)c1)N1CCCC1,1.62,-62.2% (inactive)
Cc1onc(-c2ccccc2Cl)c1C(=O)OCC(=O)N1CCCc2ccccc21,1.02,-2.05% (inactive)
C[C@@H]1CN([C@H](C)CO)C(=O)c2cc(NC(=O)Nc3cccc4ccccc34)ccc2O[C@H]1CN(C)Cc1ccc(C(F)(F)F)cc1,2.2,-120% (active)
O=C(Nc1ccc(Cl)c(Cl)c1)Nc1ccc(Br)cc1F,2.24,-124% (active)
O=C1CC(c2nc3ccccc3[nH]2)CN1c1ccccc1 (stereo not drawn),0.951,4.9% (inactive)
CCCCC(=O)Nc1ccc(F)c(Cl)c1,1.05,-5.3% (inactive)
O=C(O)CCN1C(=O)NC2(CCCC2)C1=O,1.15,-15.3% (inactive)
C[C@@H]1CN([C@@H](C)CO)C(=O)c2cccc(NC(=O)Nc3ccc(F)cc3)c2O[C@@H]1CN(C)Cc1ccc(Oc2ccccc2)cc1,2.17,-117% (active)
CCC1(COC(=O)Nc2cccc(Cl)c2)COC1,1.16,-16.4% (inactive)
O=C(Nc1ccc(Cl)cc1)N1CCC(c2nc(-c3ccccc3Cl)no2)CC1,1.1,-9.8% (inactive)
CCCCOC(=O)C1=C(C)NC2=C(C(=O)CCC2)C1c1cc(OC)ccc1OC (stereo not drawn),1.09,-9.15% (inactive)

Structure (SMILES),activation factor,"activity change, negative = activation"
CCc1cc(Cn2nc(-c3ccccc3)cc2C(=O)NCc2cccc(C(F)(F)F)c2)on1,2.52,-152% (active)
CCOc1ccc(NC(=O)N2CCC(C(=O)c3ccc(F)cc3)CC2)cc1,1.07,-7.1% (inactive)
Nc1ncnc2c1ncn2[C@@H]1O[C@H](CNS(=O)(=O)c2cc(S(=O)(=O)c3ccccc3)cs2)[C@@H](O)[C@H]1O,1.08,-7.65% (inactive)
C[C@H](CO)N1C[C@H](C)[C@@H](CN(C)S(=O)(=O)c2ccc(F)cc2)Oc2ccc(NC(=O)NC3CCCCC3)cc2C1=O,2.2,-120% (active)
FC(F)Sc1ccc(NC(=S)NC2CCCCC2)cc1,1.25,-24.7% (inactive)
Cc1cc(Cl)ccc1NC(=S)NCCC(c1ccccc1)c1ccccc1,2.05,-105% (active)
CC(C)CC(c1nnnn1Cc1cccs1)N1CCN(c2nc3ccccc3s2)CC1 (stereo not drawn),0.985,1.5% (inactive)
Cc1ccc(-c2csc(N)n2)s1,0.219,78% (inactive)
CCOC(=O)c1ccc(NC(=S)NCCc2ccccc2F)cc1,1.3,-29.6% (inactive)
CCN(CC)C(C(=O)Nc1ccc(C(C)C)cc1)c1ccc2c(c1)OCO2 (stereo not drawn),1.48,-48.4% (inactive)
Cc1cc(C)c2c(-n3cccc3)c(C(=O)NNS(=O)(=O)c3ccc(Br)cc3)sc2n1,0.865,13.5% (inactive)
O=C(Nc1ccccc1)Nc1csc2ccccc12,2.08,-108% (active)
C=CCn1cc(CN2CCC(C(=O)Nc3cccc(-c4cccc(Cl)c4)c3)CC2)c(C)n1,3.74,-274% (active)
O=C(Nc1cccc(F)c1)N1CCN(C/C=C/c2ccccc2)CC1,0.988,1.15% (inactive)
Cc1cc(C)n2cc(CSc3nnnn3-c3ccccc3)nc2n1,0.946,5.45% (inactive)
CC(C)CCNC(=O)NC(=O)CSc1nnc(COc2ccccc2Cl)o1,1.04,-4.3% (inactive)
CC(O)c1nc2ccccc2n1Cc1nnc(-c2ccc(Cl)cc2)o1 (stereo not drawn),0.857,14.3% (inactive)
S=C(NCCC(c1ccccc1)c1ccccc1)Nc1ccc(Cl)cc1,2.1,-110% (active)
Cc1ccc(NC(=O)C2CCN(C(=O)NC3CCCCC3)CC2)c(C)c1,1.02,-1.95% (inactive)
S=C(NCc1ccccc1)Nc1cccc(Cl)c1,1.4,-40.5% (inactive)
CN=C1N(C)C[C@@H]2[C@@H]3C(=O)N(Cc4ccccc4)C(=O)[C@@H]3[C@](Cc3ccccc3)(C(=O)OC)N12,1.16,-16.1% (inactive)
COc1ccc(NC(=O)Nc2ccc3c(c2)N(C)C(=O)CS3)cc1OC,1.48,-48.4% (inactive)
C=CCn1c(SCC(=O)Nc2cc(C)ccc2OC)nnc1-c1ccco1,1.07,-7.4% (inactive)
Cc1ccc(S(=O)(=O)N(C)C)cc1NC(=S)NC(C)CCCC(C)C (stereo not drawn),1.26,-26.2% (inactive)
COC(=O)CCN(C(=O)C1C2CC3CC(C2)CC1C3)c1ccccn1 (stereo not drawn),0.948,5.2% (inactive)
COC(=O)c1ccc(NC(=S)NC2CC3CCC2C3)cc1 (stereo not drawn),1.56,-56% (inactive)
O=C(CCS(=O)(=O)c1cccc2nonc12)Nc1cccc2c1CCCC2,0.972,2.85% (inactive)

# From PubChem BioAssay AID434970 (Sanford-Burnham Center for Chemical Genomics, 2010)
